Bioassay records deposited in PubChem BioAssay by National Center for Advancing Translational Sciences (NCATS).
TDP1 cell noCPT – qHTS for Inhibitors of human tyrosyl-DNA phosphodiesterase 1 (TDP1): qHTS in cells in absence of CPT. DT40 Tdp1-/- hTDP1 cells, no CPT, ATP luminescence, 48 h. 420,000 compounds, 15% hits. Potency, µM (series often up to 46.2 µM), for the others: top-dose activity change, negative = growth inhibition, hits mostly inhibitors; note: potency is the fitted concentration of half-maximal effect; nearly all actives have a fitted effect of over 55% in size
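No-CPT arm: Tdp1-/-;hTDP1 DT40 cells (400/well) plus compounds, incubated ≥48 hr at 37 °C. Readout CellTiter-Glo luminescence.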
RORg inh – blocks mouse ROR gamma transcriptional activity | P51450 | Drosophila S2 Gal4-RORgamma UAS-luciferase reporter, 20 h | Potency, µM (highest dose often 53.6 µM), for inactives: top-dose activity change, negative = inhibition, most hits filed as inhibitors | 310,000 compounds, 5.4% hits; note: potency is the fitted concentration of half-maximal effect; nearly all actives have a fitted effect of over 60% in size
Target sequence (P51450 whole entry, looked up, the tested form may be a part): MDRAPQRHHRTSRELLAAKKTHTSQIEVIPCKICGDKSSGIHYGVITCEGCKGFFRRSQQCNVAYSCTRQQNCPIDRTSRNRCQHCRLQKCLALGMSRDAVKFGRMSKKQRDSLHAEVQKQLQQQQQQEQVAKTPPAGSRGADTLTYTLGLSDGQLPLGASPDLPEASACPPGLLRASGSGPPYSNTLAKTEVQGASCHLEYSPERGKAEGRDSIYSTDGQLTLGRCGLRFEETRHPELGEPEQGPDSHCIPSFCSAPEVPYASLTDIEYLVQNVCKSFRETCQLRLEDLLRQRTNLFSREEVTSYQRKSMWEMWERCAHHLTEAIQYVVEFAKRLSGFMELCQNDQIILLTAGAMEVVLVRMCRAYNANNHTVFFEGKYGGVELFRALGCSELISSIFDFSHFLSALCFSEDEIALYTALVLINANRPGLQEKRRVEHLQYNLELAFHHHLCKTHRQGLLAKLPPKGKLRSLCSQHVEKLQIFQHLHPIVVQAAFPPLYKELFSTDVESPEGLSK
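Read-out: Photinus luciferase luminescence; inhibitors lower reporter signal. Insect Schneider cells with Gal4-ROR gamma fusion under metallothionein promoter, UAS reporter; 700 uM final copper sulfate induction, 20 hr, ambient temperature.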
Gal4-VP16 FLuc – inhibits Gal4-VP16 luciferase reporter, ROR gamma counter-screen; 310,000 compounds, 3.5% hits; Drosophila S2 Gal4-VP16 UAS-luciferase, luminescence, 20 h; AID 2546; Potency, µM (titrated, usually from 53.6 µM), for inactives: at the highest dose activity, negative = inhibition, actives largely listed as inhibitors;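 note: Gal4-VP16 expression switched on by copper sulfate through the metallothionein promoter; potency is the fitted concentration of half-maximal effect; nearly all actives have a fitted effect of over 50% in size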
ELG1 DNA repair – blocks ELG1-dependent DNA repair in HEK293T cells. HEK293T ELG1-luciferase reporter, luminescence, 16 h; DNA damage induced by 5-fluorouridine. Potency, µM (top dose mostly 46.1 µM), for inactives: at the top dose activity change, negative = inhibition, usual class: inhibitors. 330,000 compounds, 2.3% hits. AID 504467; note: potency is the fitted concentration of half-maximal effect; nearly all actives have a fitted effect of over 55% in size
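5-Fluorouridine DNA damage + compound/DMSO, 2,000 cells/well, 16 h, 37 °C/5% CO2. ONE-Glo, 30 min RT, luminescence. Readout = decrease in reporter signal.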
IL1B secr inh – blocks inflammasome-driven IL-1 beta release | THP-1 LPS/ATP IL-1B secretion, AlphaLISA, 16 h; stronger effect = lower value | activity change, % at 57.5 µM | 360,000 compounds, 4.7% hits; in the data active = activity change below about -50%; inconclusive = mostly about -30% to -49%
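THP-1 cells pretreated 1 hr with compounds (up to 57.5 uM final), then stimulated with LPS (250 ng/mL final) plus ATP (1.25 mM final); secreted IL-1B measured by AlphaLISA after 16 hr, decreased signal indicating inhibition.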
DT40 TDP1 CPT – growth inhibition of DT40 Tdp1-/-;hTDP1 cells with camptothecin (screen for TDP1 inhibitors); chicken DT40 Tdp1-/-;hTDP1 cells + 20 nM CPT, ATP luminescence, 48 h; Potency, µM (titrated, usually from 46.2 µM), inactives show at the top dose activity change, negative = growth inhibition, actives largely listed as inhibitors; 420,000 compounds, 12% hits; AID 686979; note: potency is the fitted concentration of half-maximal effect; nearly all actives have a fitted effect of over 55% in size
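Cell growth measured by CellTiter-Glo luminescence after a minimum 48 h, 37 C compound exposure with 20 nM CPT in Tdp1-knockout DT40 cells stably expressing hTDP1, seeded 400/well; qHTS titration format.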
* marks the source's active call; other numbers are inactive results; ? = inconclusive; / = no result shown; [ ] = another dose, or the depositor's remark. Only some compounds are listed: those with a hit (about 21% of all), similar ones and a draw of the others. Unless noted, calls come from the whole dose curve; as a rule, active = well fitted curve in the direction sought with a large enough effect; inconclusive = small, poorly fitted or top-dose-only effect, or another doubt; inactive = no such curve, though single readings can be large; an effect the other way counts as inactive or inconclusive. % is set by controls: 0 for no effect and ±100 for the full control effect.

SMILES	TDP1 cell noCPT	RORg inh	Gal4-VP16 FLuc	ELG1 DNA repair	IL1B secr inh	DT40 TDP1 CPT
O=c1cnc2cnc(Oc3ccccc3)nc2n1Cc1cccs1	?	-19%	20%	/	/	?
O=C(NC1CC(=O)N(c2ccc(F)cc2)C1)c1ccc(S(=O)(=O)N2CCOCC2)cc1 (configuration not stated)	-20%	/	/	/	/	-7%
CN(C)S(=O)(=O)c1cccc(NC(=S)N/N=C/c2cccc(O)c2)c1	-24%	8.9µM*	?	?	26	?
COc1ccccc1C(CNC(=S)NCc1ccccc1)N1CCCC1 (configuration not stated)	?	-23%	5%	-7%	-5	0%
COc1ccc(C(C)(O)c2nc(-c3cccc(C(=O)O)c3)cs2)cc1 (configuration not stated)	4%	/	/	/	12	14%
CC(C)[C@H](NC(=O)c1cccc(CN(Cc2ccccc2)C(=O)c2ccccc2)c1)C(=O)O	1%	/	/	/	4	1%
CCOC(=O)c1c(-c2ccc(C)o2)csc1NC(=O)CSc1nncs1	16µM*	-6%	-1%	?	22	23µM*
COCc1c(C(=O)N(C)Cc2ccccc2N2CCCC2)oc2ccccc12	23µM*	/	/	-25%	-16	?
CCOC(=O)C1=CCN(S(=O)(=O)c2ccc(F)cc2)C1c1ccc(Cl)c(Cl)c1 (configuration not stated)	?	/	/	/	-12	?
Clc1ccc2c(N/N=C/c3ccc(Br)cc3)ccnc2c1	?	6.3µM*	7.1µM*	16µM*	-98*	?
COc1ccc(CN(C(=O)c2cc(=O)c3ccccc3o2)C2CCS(=O)(=O)C2)cc1 (configuration not stated)	4%	6%	1%	?	37	-2%
CCOc1cc(CNc2ccc3cn[nH]c3c2)ccc1OC	21µM*	-42%	-25%	?	-19	?
COc1ccccc1N1CCN(C(=O)Cc2c(C(=O)O)c(C)cn2C)CC1	-8%	/	/	/	/	-1%
COc1cccc(-c2nn(C)c3sc(C(=O)NCCc4cccc(C)c4)cc23)c1	5.2µM*	/	/	/	/	10µM*
O=C(Nc1ccc(O)cc1)c1ccc(C(=O)c2ccccc2)o1	20µM*	?	-10%	23%	-17	25µM*
CCc1cc2cc(C)ccc2nc1SCC(=O)N1CC(=O)Nc2ccccc21	?	82%	-14%	?	-74*	?
O=[N+]([O-])c1cccc(/C=N/Nc2nc(NCc3ccccc3)nc(N3CCOCC3)n2)c1O	?	1%	-16%	21µM*	180	13µM*
C=CCOC1COC2C(OCC=C)COC12 (configuration not stated)	-15%	/	/	/	-11	14%
COc1ccc2[nH]c3c(c2c1)CCN1C(=O)C(CC(=O)NC/C=C(\C)CCC=C(C)C)C[C@H](C(=O)N2CCCCC2)[C@@]31C (some centres not stated)	/	/	/	0%	/	/
CC1=Nc2ccccc2/C1=C\c1sc(Nc2ccc(C)cc2)nc1O	0.92µM*	33%	-13%	?	-53*	0.58µM*
O=C(Nc1ccc(Cc2ccncc2)cc1)c1ccc(S(=O)(=O)N2CCCC2)cc1	10µM*	?	11µM*	2.9µM*	-96*	13µM*
O=C(c1ccc(CSc2nc3ccncc3[nH]2)cc1)N1CCN(c2cccc(Cl)c2)CC1	7.3µM*	?	11µM*	26µM*	?	9.2µM*
N#Cc1cc2ccccc2nc1SCC(=O)Nc1ccc(S(=O)(=O)N2CCCC2)cc1	18µM*	5%	-4%	?	2	21µM*
O=C(NC1CCCCC1)c1ccc2c(c1)sc1nc(-c3ccccc3)cn12	10µM*	/	/	/	/	?
CCCCCCN1C(=O)CC(NC(=O)OCC2c3ccccc3-c3ccccc32)C/C=C\C1C(C)C (configuration not stated)	15µM*	/	/	-17%	-5	23µM*
SMILES	TDP1 cell noCPT	RORg inh	Gal4-VP16 FLuc	ELG1 DNA repair	IL1B secr inh	DT40 TDP1 CPT
Cc1ccc(C(C)C)c(OCC(O)CN(C)Cc2ccccc2)c1 (configuration not stated)	?	26%	-21%	-22%	-85*	23µM*
Cn1c(=O)c(-c2cccs2)nc2cnc(Oc3ccccc3)nc21	-1%	13%	4%	/	/	-1%
Cn1c(NC(=O)C[n+]2cc(-c3ccc(F)cc3)n3c2CCC3)cc(=O)n(C)c1=O	?	0%	3%	-10%	-1	0%
O=C(NCc1cc2ccccc2[nH]1)C1CCC(=O)N(CC2CCCCC2)C1 (configuration not stated)	-29%	/	/	/	13	?
CC(C)NC(=O)Cn1c(SCC(=O)c2ccc(F)cc2)nc2ccccc21	-11%	36%	0%	4%	-6	-5%
Cc1cccc(NC(=S)/N=C(\N)Nc2nc(C)c3ccc(C)cc3n2)c1	12µM*	1µM*	3.5µM*	?	-6	15µM*
CC(=O)NCCC(=O)Nc1nc2ccc(Oc3ccccc3)cc2s1	?	3%	-4%	?	-18	-15%
O=C(NC1CCCC1)c1cc2c(ccc3ccccc32)o1	21µM*	-26%	-30%	?	-8	?
COC(=O)Nc1ccc2c(c1)N(C(=O)CCN1CCN3CCCC3C1)c1ccccc1S2 (configuration not stated)	?	2%	10%	-14%	-25	13µM*
Cc1cc(C)cc(OCc2cc(=O)n3cc(C)sc3n2)c1	-4%	/	/	/	/	-3%
Cc1cccc(C)c1OCc1cc(C(=O)N(Cc2c(C)nn(C)c2C)C2CC2)no1	8.2µM*	8%	?	?	?	13µM*
Cc1csc(=O)n1CC(=O)OCC(=O)c1c(N)n(C)c(=O)n(C)c1=O	?	/	/	2%	0	-24%
Cc1ccc(CN2CCOCCS2(=O)=O)cc1	?	/	/	/	/	-25%
O=c1c(-c2cc(F)cc(F)c2)nc2cnc(N3CCNCC3)nc2n1Cc1ccc(F)cc1	?	3.2µM*	4.5µM*	/	/	?
COc1ccc(C2C(C#N)=C(C)NC3=C2C(=O)c2ccccc23)cc1 (configuration not stated)	26µM*	20%	1%	-8%	-17	?
